HPGD inh: blocks human HPGD enzyme activity. 4.3% of 150,000 active. Potency, µM, inactives show at the highest dose activity change, negative = inhibition, most hits filed as inhibitors. P15428. purified HPGD, NADH fluorescence kinetic, PGE2 substrate; active means well fitted inhibition curve with a large enough effect, not every such curve was filed as active; inconclusive means small, poorly fitted or top-dose-only effect, or another doubt; inactive means no such curve, though single readings can be large or run the other way
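20 nM HPGD preincubated 15 min at room temperature with compound in 50 mM Tris-HCl pH 8, 0.01% Tween 20. Started with 1 mM NAD+ and 30 uM prostaglandin E2; NADH fluorescence (360/450 nm) read 5 times over 30-s intervals, last minus first.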
12-hLO inh: blocks human 12-lipoxygenase activity; P18054; purified 12-hLO, xylenol orange hydroperoxide absorbance; Potency, µM (highest dose often 57.1 µM), without a hit: at the top dose activity change, negative = inhibition, usual class: inhibitors; 0.12% of 150,000 active; AID 1452; further: nearly all actives have a fitted effect of over 55% in size
Target sequence (P18054 whole entry, looked up): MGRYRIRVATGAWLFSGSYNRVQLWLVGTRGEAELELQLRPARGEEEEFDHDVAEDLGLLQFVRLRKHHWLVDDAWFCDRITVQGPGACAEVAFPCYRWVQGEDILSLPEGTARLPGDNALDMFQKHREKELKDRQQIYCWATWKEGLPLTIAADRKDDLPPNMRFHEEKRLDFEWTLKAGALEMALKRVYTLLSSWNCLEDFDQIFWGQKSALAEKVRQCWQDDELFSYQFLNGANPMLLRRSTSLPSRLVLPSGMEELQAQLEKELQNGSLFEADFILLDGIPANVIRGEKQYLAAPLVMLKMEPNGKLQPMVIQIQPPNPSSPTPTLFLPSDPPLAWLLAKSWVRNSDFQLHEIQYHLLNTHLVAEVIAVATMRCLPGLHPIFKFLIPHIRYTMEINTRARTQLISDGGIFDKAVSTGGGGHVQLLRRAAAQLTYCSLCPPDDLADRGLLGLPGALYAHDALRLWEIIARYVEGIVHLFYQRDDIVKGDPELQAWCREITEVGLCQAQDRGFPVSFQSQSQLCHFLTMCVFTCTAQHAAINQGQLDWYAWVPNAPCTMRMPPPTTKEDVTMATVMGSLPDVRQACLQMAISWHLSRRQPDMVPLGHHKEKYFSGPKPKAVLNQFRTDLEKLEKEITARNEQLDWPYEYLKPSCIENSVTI
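Xylenol orange chromogenic assay: hydroperoxide from 12hLO oxidises Fe(II), giving red-shifted Fe(III)-XO absorbance. Conditions: 150 nM enzyme, 40 uM arachidonic acid, 25 mM Hepes pH 7.0, 0.01% Triton X-100, 30 min, room temperature.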
p53ts 32C tox: kills p53ts cells at the permissive temperature | H1299-p53A138V at 32C, ATP luminescence viability, 24 h | Potency, µM (titrated, usually from 46.1 µM), without a hit: top-dose activity change, negative = cytotoxicity, hits mostly cytotoxic | 0.93% of 130,000 active;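 further: 0% = DMSO and -100% = full killing by reference compound; nearly all actives have a fitted effect of over 55% in size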
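Cells: H1299 p53ts (A138V), 600/well, pre-incubated 16–30 h at 37C. Cpd up to 46 uM, 24 h, 32C. Readout: ATPlite luminescence, 20 min RT. Normalization: DMSO vs tamoxifen 100 uM. AC50 by Hill equation.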
p53ts 39C tox: kills p53ts cells at the nonpermissive temperature | H1299-p53A138V viability at 39C, ATP luminescence, 24 h | Potency, µM (series often up to 46.1 µM), for the others: at the highest dose activity change, negative = cell killing, actives largely listed as cytotoxic | 1.5% of 130,000 active; further: nearly all actives have a fitted effect of over 55% in size
The depositor's hits bear a star; ? = inconclusive; . = not tested or not shown; [ ] = remark or other dose. Compounds with a hit are over-represented: about 4.4% of the library has one in this group of screens. Unless noted, the call rests on the fitted dose curve; in most records, active means well fitted curve in the direction sought with a large enough effect; inconclusive means small, poorly fitted or top-dose-only effect, or another doubt; inactive means no such curve, though single readings can be large; an effect the other way counts as inactive or inconclusive. Unless noted, on the % scale 0 is the no-effect control and ±100 the full control effect; potency means the concentration at half of the fitted maximal effect.

SMILES	HPGD inh	12-hLO inh	p53ts 32C tox	p53ts 39C tox
C=CC1=C(C(=O)O)N2C(=O)[C@@H](NC(=O)C(N=O)c3csc(N)n3)[C@H]2SC1 (stereo partly drawn)	?	-3%[0.00818 µM]	.	.
CCn1cc(C(=O)NCc2ccccc2Cl)cn1	32µM*	3%	.	.
Cc1ccc(N(C)C(=O)Cn2cc(S(=O)(=O)N3CCCC3)c(S(=O)(=O)N3CCCC3)c2)cc1	.	.	-3%	11%
COc1cc(NC(=S)NCCC(c2ccccc2)c2ccccc2)cc(OC)c1	-20%	22µM*	.	.
Cc1ccc(C(=O)Nc2cccc(C(=O)NCc3ccccc3)c2)cc1	-17%	-1%	.	.
CCCCCNC(=O)c1ccccc1SC	14µM*	-4%	.	.
Cc1ccc(-n2nc(CO)c(C(=O)NCCc3ccccc3)n2)cc1C	.	.	-7%	-20%
COc1cc(NC(=O)c2nc(-c3ccncc3)no2)cc(OC)c1OC	.	.	0%	-15%
CCc1ccc(S(=O)(=O)Nc2cccc(-c3ccc(N4CCC(C)CC4)nn3)c2)s1	.	.	13µM*	10µM*
COc1ccc(S(=O)(=O)Nc2cccc(-c3ccc(N4CCC(C)CC4)nn3)c2)c(OC)c1	.	.	10µM*	16µM*
CC1CCCN(C(=O)c2ccc(CNc3c(N4CCCCC4)c(=O)c3=O)cc2)C1 (stereo not drawn)	0.28µM*	0%	.	.
Cc1cccc(NC(=O)c2cc3ccccc3o2)c1	-17%	5%	13µM*	10µM*
Cc1ccc(/C=C/C(=O)N2CCN(Cc3ccccc3)CC2)o1	-26%	2%	.	.
CCCn1nnnc1NC(=O)c1cc(Cl)ccc1Cl	-15%	1%	.	.
O=C(c1ccc(Br)o1)N1CCN(c2ccc3nnc(-c4ccccc4)n3n2)CC1	-22%	-11%	13µM*	-5%
Cc1ccc(-n2ncc3c(=O)[nH]c(SCC(=O)N4CCCC4)nc32)cc1C	16µM*	3%	9%	-1%
COc1c(Br)cc(C(N)=O)cc1OCc1ccccc1	-15%	-1%	.	.
O=C(CN1CCN(Cc2ccccc2Cl)C1=O)NCC1CCCO1 (stereo not drawn)	-1%	2%	-6%	-1%
Cc1cccc(N2CCN(C(=O)C3CCCN(S(=O)(=O)c4ccc(Br)s4)C3)CC2)c1C (stereo not drawn)	.	.	-1%	6%
COc1ccc(C(=O)Nc2ccc(Cl)c(S(=O)(=O)Nc3ccccc3OC)c2)cc1	-29%	-4%	.	.
C=CCn1c(SCC(=O)c2ccccc2)nnc1-c1ccc2c(c1)OCO2	5.6µM*	-11%	.	.
Cc1ccc(S(=O)(=O)/C(C#N)=C/c2c(N3CCN(C)CC3)nc3ccccn3c2=O)cc1	-10%	-9%	.	.
COc1ccccc1Oc1nc2c(c(=O)n(Cc3ccccc3F)c(=O)n2C)n1C	14µM*	-19%	8%	10%
COc1cc(/C=N/Nc2ncc(C(F)(F)F)cc2Cl)cc(OC)c1O	14µM*	-8%	.	.
O=C(Cn1sc2ccccc2c1=O)NC12CC3CC(CC(C3)C1)C2	0.32µM*	7.9µM*	.	.
SMILES	HPGD inh	12-hLO inh	p53ts 32C tox	p53ts 39C tox
O=C(Cn1cnc2c(nnn2Cc2ccc(F)cc2)c1=O)OCc1ccccc1	?	1%	-3%	-6%
COC(=O)[C@@H](NC(=O)Nc1ccc(OC(F)(F)F)cc1)C(C)C	28µM*	0%	0%	13%
c1ccc2nc(-c3nc4ccccc4o3)ccc2c1	?	-2%	5µM*	5µM*
COc1ccc2nc(NC(=O)CSc3nc(C)cc(=O)[nH]3)sc2c1	28µM*	-27%	.	.
COc1ccc(S(=O)(=O)c2c(Nc3cccc(C)c3C)sc(C(=O)c3ccccc3)c2N)cc1	.	.	18%	-10%
CCCCc1cc2c(cn1)=C(OC(=O)c1ccco1)C(C)(OC(=O)CC)C(=O)C=2 (stereo not drawn)	-13%	-2%[11.4 µM]	.	.
CN1CCc2nc(SCc3ccc(C(C)(C)C)cc3)c(C#N)cc2C1	28µM*	0%	.	.
Cc1ccccc1C(=O)NCCSc1ccccc1	20µM*	-2%	.	.
CC(=O)N(NC(=O)c1ccccc1Cl)C1CC(=O)N(c2ccc(C)cc2)C1=O (stereo not drawn)	-3%	-2%	.	.
CCn1cc(C(=O)NCc2ccc(Cl)cc2)c(=O)c2cc(S(=O)(=O)N(C)C3CCCCC3)ccc21	.	.	12%	8%
Cc1ccc(-c2noc(C(C)NS(=O)(=O)c3ccc(C)cc3)n2)cc1 (stereo not drawn)	.	.	12%	-21%

Bioassay records deposited in PubChem BioAssay by National Center for Advancing Translational Sciences (NCATS).
